What all share (experiment): NCI-60 one-dose screen, 48 h (100 = growth as untreated, 0 = no growth, -100 = all killed)
Conditions in all cases: 10 µM unless noted

The subject of test [1] is SK-MEL-2 melanoma.
Test [2] concerns EKVX NSCLC.
Test [3] concerns SN12C renal.
For test [4], the system named is UO-31 renal.
In test [5] the test system is TK-10 renal.
Test [6] concerns ACHN renal.
For test [7], the system named is CAKI-1 renal.
In test [8] the test system is A498 renal.
Test [9] concerns CCRF-CEM leukemia.
In test [10] the test system is MOLT-4 leukemia.
Test [11] relates to SR leukemia.
Test [12] relates to RPMI-8226 leukemia.
Test [13] concerns OVCAR-8 ovarian.
Test [14] has as its system OVCAR-5 ovarian.
The test system of test [15] is OVCAR-4 ovarian.
Test [16] has as its system SK-OV-3 ovarian.
Test [17] deals with IGROV1 ovarian.
In test [18] the test system is OVCAR-3 ovarian.
Test [19] relates to HS 578T breast.
Test [20] concerns NCI/ADR-RES ovarian.

This note sets out measurements from PubChem BioAssay (NCI).

Compounds without any hit were thinned out: in the full panel of roughly 83,000, 20% have a hit.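 For each line, cells grew in 96-well plates with the test compound present at a single concentration for 48 hours.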 A number with no mark means an inactive call. The source made the active and inactive calls. How the source made its calls: active means growth percent below 10; inactive means the rest.

As for `COc1ccc(N=Nc2c(N)nn3c(-c4ccc5c(c4)C=S=C5)ccnc23)cc1`, the growth was 93.4% in test [1]; 33.9% in test [2]; 39% in test [3]; 16.4% in test [4]; 82.4% in test [5]; 31.6% in [6]. Further, the growth in test [7] was 34%; in [8], 144%; in [9], 10.1%; in test [10], 32.9%; in test [11], 33.9%; in test [12], 9.87% (active). The growth was 28.8% in [13]; 80.4% in test [14]; 24.3% in test [15]; 68.7% in test [16]; 27% in test [17]; 48.4% in test [18]. In addition, the growth in test [19] was 24.7%; in test [20], 3.61% (active).
As to `COc1ccc(N=Nc2c(N)nn3c(-c4cc5ccccc5oc4=O)ccnc23)cc1`, the growth in test [1] is 39.3%; in test [2] it was 44.1%; in test [3] it was 24.1%; in test [4], 40.7%; in test [5], 77.7%; in [6], 3.84% (active). In addition, the growth in [7] is 53.8%; in test [8], 138%; in test [9], 96.3%; in test [10], 104%; in test [11], 21%; in test [12], 72.8%. Also, the growth is 38.8% in [13]; 68.5% in test [14]; 70.8% in [15]; 57.8% in test [16]; 29.4% in test [17]; 74.3% in [18]. The growth in test [19] was 29.1%; in test [20], 22.1%.
Consider `CN1CCN(C(=O)Oc2cc3c(c4ccccc24)[C@H](CCl)CN3C(=O)c2cc3cc(OCCCN4CCC4)ccc3[nH]2)[C@@H]2CSSC[C@H]21`, for which the growth in test [1] is -83.7% (active); in [2] it was -50.6% (active); in test [3] it was -75.8% (active); in test [4], -0.968% (active); in test [5], 11.7%; in test [6], -22.8% (active). For the same compound, the growth in test [7] was 1.34% (active); in [8], -18.7% (active); in test [9], -28% (active); in test [10], -9.2% (active); in [11], 5.86% (active); in [12], -23.6% (active). The growth in test [13] was -32.4% (active); in test [14], -18.1% (active); in test [15], 12.5%; in test [16], -13.2% (active); in test [17] it was 2.74% (active); in test [18], 4.14% (active). The values for the growth in [19] and in [20] were -12.2% (active) and -23.1% (active), respectively.
Take `COc1ccc(C(=O)c2c(N)c(C#N)cn2-c2ccc([N+](=O)[O-])cc2)cc1`: the growth in test [1] is 108%; in [2] it was 93.6%; in test [3], 101%; in [4], 90.1%; in test [5] it was 117%; in [6], 106%. Besides, the growth in [7] was 85.4%; in [8], 126%; in test [9], 112%; in [10], 105%; in [11] it was 94.5%; in test [12], 108%. Moreover, the growth was 88.5% in test [13]; 107% in [14]; 101% in [15]; 93.9% in [16]; 109% in test [17]; 122% in test [18]. For the same compound, the growth in test [19] was 95.2%; in [20], 98.2%.
Take `CC1=C(C(=O)Nc2ccccc2)C(c2cccc3ccccc23)n2c(nc3ccccc32)N1` (stereo not given): the growth in test [1] is 99.7%; in test [2], 67.4%; in test [3], 18.5%; in [4], 59%; in test [5], 81%; in test [6] it was 27.6%. The growth was 5.8% (active) in [7]; 102% in test [8]; 65.4% in [9]; 67.5% in test [10]; 72.4% in test [11]; 76.9% in [12]. Also, the growth was -0.819% (active) in test [13]; 76.3% in test [14]; 42.3% in test [15]; -2.39% (active) in test [16]; 68% in test [17]; 38.6% in [18]. In addition, the growth was -13.9% (active) in [19] and 32.2% in [20].
As to `Cc1ccc(C2CC(c3ccc(NC(=O)Nc4ccccc4)cc3)=NN2c2ccc(S(N)(=O)=O)cc2)cc1` (stereo not given), the growth in test [1] is -81.7% (active); in [2], -95.1% (active); in test [3], -91.6% (active); in test [4] it was -100% (active); in test [5] it was -81.4% (active); in test [6], -100% (active). Moreover, the growth in [7] was -98.2% (active); in test [8] it was -93% (active); in test [9], -17.7% (active); in test [10] it was -27.8% (active); in [11], -12.7% (active); in test [12] it was -11.5% (active). Moreover, the growth is -46.2% (active) in [13]; -95.4% (active) in test [14]; -87.6% (active) in [15]; -77.6% (active) in [16]; -93.5% (active) in test [17]; -75.8% (active) in test [18]. In addition, the growth in test [19] is -28.7% (active); in test [20] it was -66.9% (active).
Turning to `CN(C)CCCNC(=S)Nc1ccc(/C=C/c2ccc(Cl)cc2)cc1`, the growth was -85.4% (active) in [1]; -35.1% (active) in test [2]; -100% (active) in test [3]; -95.8% (active) in test [4]; -87.9% (active) in test [5]; -97.6% (active) in test [6]. The growth was -77.3% (active) in test [7]; -47.7% (active) in [8]; -16.9% (active) in [9]; 0.54% (active) in test [10]; -1.02% (active) in test [11]; 3.25% (active) in test [12]. The growth in test [13] is -40.8% (active); in [14] it was -99.6% (active); in [15] it was -68.2% (active); in test [16], -56.9% (active); in test [17] it was -70.4% (active); in [18], 23.6%. The results for the growth in test [19] and in test [20] were 11.7% and -43.6% (active), respectively.
